Records with an inconclusive call do not appear. Active and inactive are the calls of the source. Calls come from the whole dose curve; as a rule, active = well fitted cell-killing curve with a large enough effect; inconclusive = small, poorly fitted or top-dose-only effect; inactive = flat fitted curve, though single readings scatter.
Assay: qHTS of pediatric cancer cell lines to identify multiple opportunities for drug repurposing: Primary screen for TC32 cells (AID 1347089); note: nearly all actives have a fitted effect of over 60% in size
Conditions: TC32 Ewing sarcoma viability, CellTiter-Glo luminescence, 48 h; series mostly up to 45.8 µM; activity change, negative = cytotoxic: at the top concentration
Outline: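 A viability screen of TC32 cells was run over 48 h, with primary MIPE doses spanning 0.78 nM–46 µM and NPC doses 0.59 nM–46 µM. ATP luminescence (CellTiter-Glo) served as the read-out.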
% is set by controls: 0 for no effect and ±100 for the full control effect; potency is the fitted concentration of half-maximal effect.

| Compound | activity change, negative = cytotoxic | Potency |
| --- | --- | --- |
| CON=C(C(=O)N[C@@H]1C(=O)N2C(C(=O)O)=C(Cn3ccc(=N)n3CCO)CS[C@H]12)c1csc(N)n1 | 7.76% (inactive) | – |
| CCc1cc(C(C)=NOCc2ccc(C3CCCCC3)c(C(F)(F)F)c2)ccc1CN1CC(C(=O)O)C1 | 10.6% (inactive) | – |
| COc1ccc([C@@H]2CNC(=O)C2)cc1OC1CCCC1 | 8.22% (inactive) | – |
| C=CC[C@@H]1C=C(C)C[C@H](C)C[C@H](OC)[C@H]2O[C@@](O)(C(=O)C(=O)N3CCCC[C@H]3C(=O)O[C@H](C(C)=C[C@@H]3CC[C@H](O)[C@H](OC)C3)[C@@H](C)[C@@H](O)CC1=O)[C@@H](C)C[C@@H]2OC | 8.96% (inactive) | – |
| N#CC(=C(N)Sc1ccc(N)cc1)c1ccccc1C(F)(F)F | 5.32% (inactive) | – |
| COc1cc(C)c(Sc2cnc(NC(=O)c3ccc(CNC(C)C(C)(C)C)cc3)s2)cc1C(=O)N1CCN(C(C)=O)CC1 (centres undefined) | – | 20.8 µM (active) |
| COc1ccc(Nc2cc(-c3cnc(N)nc3)nc(N3CCOCC3)n2)cn1 | – | 4.66 µM (active) |
| C[N+]1(C)[C@@H]2C[C@@H](OC(=O)C(O)(c3cccs3)c3cccs3)C[C@H]1[C@@H]1O[C@@H]12 | 11.2% (inactive) | – |
| CC(=O)N[C@H]1[C@@H]([C@H](O)[C@H](O)CO)OC(C(=O)O)=C[C@@H]1N=C(N)N | 8.4% (inactive) | – |
| C=C1C[C@@]2(O)O[C@@]3(C[C@H]2C(C)C)[C@H](C)CC[C@H]13 | 11.2% (inactive) | – |
| Cc1ccc2nc(NCCN)c3ncc(C)n3c2c1 | – | 23.4 µM (active) |
| O=C(O)C=Cc1ccc(Cn2ccnc2)cc1 | 13.5% (inactive) | – |
| NC1=N[C@H]2[C@H](CS[C@H]2CCCCC(=O)O)N1 | 14.8% [at 16 µM] (inactive) | – |
| OCc1ccccc1O[C@@H]1O[C@H](CO)[C@H](O)[C@H](O)[C@H]1O | 4.14% (inactive) | – |
| OCCN1C[C@H](O)[C@@H](O)[C@H](O)[C@@H]1CO | 1.79% (inactive) | – |
| COC(=O)[C@@H]1CC2=CC(=O)CC[C@]2(C)[C@@]23O[C@@H]2C[C@@]2(C)[C@H](CC[C@@]24CCC(=O)O4)[C@@H]13 | 2.39% (inactive) | – |
| CN[C@H](CC(C)C)C(=O)N[C@H]1C(=O)N[C@@H](CC(N)=O)C(=O)N[C@@H]2C(=O)N[C@H]3C(=O)N[C@H](C(=O)N[C@H](C(=O)O)c4cc(O)cc(O)c4-c4cc3ccc4O)[C@H](O)c3ccc(c(Cl)c3)Oc3cc2cc(c3O[C@@H]2O[C@H](CO)[C@@H](O)[C@H](O)[C@@H]2O[C@H]2C[C@](C)(N)[C@H](O)[C@H](C)O2)Oc2ccc(cc2Cl)[C@H]1O | 7.83% (inactive) | – |

| Compound | activity change, negative = cytotoxic | Potency |
| --- | --- | --- |
| Cc1cn([C@@H]2O[C@H](CO)[C@@H](O)[C@H]2F)c(=O)[nH]c1=O | 11.9% (inactive) | – |
| Cc1ccccc1C(=O)Nc1ccc(C(=O)N2CCCC(O)c3cc(Cl)ccc32)c(C)c1 (centres undefined) | 2.83% (inactive) | – |
| CNC(=O)Nc1ccc(-c2nc(N3CC4CCC(C3)O4)c3cnn(C4CCC5(CC4)OCCO5)c3n2)cc1 | – | 0.0262 µM (active) |
| CN[C@H]1[C@@H](O)[C@@H]2O[C@@H]3O[C@H](C)CC(=O)[C@]3(O)O[C@@H]2[C@@H](NC)[C@H]1O | – | 13.1 µM (active) |
| O=c1[nH]c(=O)n([C@H]2C[C@@H](O)[C@@H](CO)O2)cc1C=CBr | 4.41% (inactive) | – |
| C=Cc1c(C)c2cc3nc(cc4[nH]c(cc5nc(cc1[nH]2)C(C)=C5CCC(=O)O)c(CCC(=O)OC)c4C)[C@@]1(C)C3=CC=C(C(=O)OC)[C@H]1C(=O)OC | – | 5.87 µM (active) |
| CC(C)(O)CC[C@@H](O)[C@](C)(O)[C@H]1CC[C@@]2(O)C3=CC(=O)[C@@H]4C[C@@H](O)[C@@H](O)C[C@]4(C)[C@@H]3CC[C@]12C | 3.11% (inactive) | – |
| CCCCC(=O)O[C@]1(C(=O)CO)[C@@H](C)C[C@H]2[C@@H]3CCC4=CC(=O)C=C[C@]4(C)[C@@]3(F)[C@@H](O)C[C@@]21C | 14.1% (inactive) | – |
| CC(=O)C1=C(O)C=C2Oc3c(C(C)=O)c(O)c(C)c(O)c3C2(C)C1=O (centres undefined) | 14.1% (inactive) | – |
| C=CC(=O)N1CCc2ccc(-n3c(=O)ccc4cnc5ccc(-c6cnn(C)c6)cc5c43)cc21 | – | 9.3 µM (active) |
| CC(Cc1ccc(O)c(O)c1)(NN)C(=O)O (centres undefined) | -10.8% (inactive) | – |
| CCNC(=O)Nc1ccc(-c2nc3c(c(N4CCOC[C@H]4C)n2)CCN(C2COC2)C3)cc1 | – | 3.3 µM (active) |
| CC1(C)O[C@@H]2C[C@H]3[C@@H]4CCC5=CC(=O)C=C[C@]5(C)[C@@H]4[C@@H](O)C[C@]3(C)[C@]2(C(=O)CO)O1 | 10.6% (inactive) | – |
| O=C(Nc1ccc(Oc2ccnc3[nH]ccc23)c(F)c1)c1cccn(-c2ccc(F)cc2)c1=O | 11.8% (inactive) | – |
| C[C@@H]1[C@H](C)CC[C@]2(C(=O)O)CC[C@]3(C)C(=CC[C@@H]4[C@@]5(C)C[C@@H](O)[C@H](O)[C@@](C)(CO)[C@H]5CC[C@]43C)[C@@H]12 | 9.11% (inactive) | – |
| CCCCCCCCCCCCc1ccc(S(=O)(=O)Nc2nncs2)cc1 | -4.2% (inactive) | – |
| CON=C(C(=O)N[C@@H]1C(=O)N2C(C(=O)O)=C(CSC(=O)c3ccco3)CS[C@H]12)c1csc(N)n1 | 6.91% (inactive) | – |

— PubChem BioAssay (NCATS)
